Inconclusive results are not listed. Active and inactive are the calls of the source. The call rests on the fitted dose curve; in most records, active means well fitted inhibition curve with a large enough effect in the polarisation, with a control signal flat (not every such curve was filed as active); inconclusive means small, poorly fitted or top-dose-only effect, or effect the other way, or a change in a side signal; inactive means no such curve, though single readings can be large or run the other way; the % refers to the polarisation.
What follows are compounds tested against Menin (Homo sapiens) (UniProt O00255) (assay: Confirmation of Inhibitors Targeting the Menin-MLL Interaction in MLL Related Leukemias: Competition With Fluorescein Labeled MLL-derived Peptide). Conditions: Fluorescence polarization, fluorescein-MLL peptide displacement from menin; series mostly up to 100 µM.
Chain of Menin (Homo sapiens) (O00255 whole entry, looked up): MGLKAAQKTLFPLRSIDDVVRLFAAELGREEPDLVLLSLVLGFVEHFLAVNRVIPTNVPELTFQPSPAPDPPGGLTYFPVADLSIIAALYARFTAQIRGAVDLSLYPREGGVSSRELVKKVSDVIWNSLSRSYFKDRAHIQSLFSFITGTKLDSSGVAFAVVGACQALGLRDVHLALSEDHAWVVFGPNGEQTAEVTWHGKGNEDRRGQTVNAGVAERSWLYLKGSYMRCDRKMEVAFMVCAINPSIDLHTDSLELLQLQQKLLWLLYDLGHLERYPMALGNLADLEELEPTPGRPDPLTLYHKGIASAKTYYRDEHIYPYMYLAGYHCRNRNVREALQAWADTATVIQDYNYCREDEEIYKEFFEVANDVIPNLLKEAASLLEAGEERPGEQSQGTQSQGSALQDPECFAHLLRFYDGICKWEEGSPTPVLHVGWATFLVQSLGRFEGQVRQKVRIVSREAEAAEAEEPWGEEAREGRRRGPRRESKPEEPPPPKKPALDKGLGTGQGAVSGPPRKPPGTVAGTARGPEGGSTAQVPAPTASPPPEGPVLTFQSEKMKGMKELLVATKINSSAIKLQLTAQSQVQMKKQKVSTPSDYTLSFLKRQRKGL
For `COc1ccccc1CC(=O)Nc1ccc(-c2noc(COc3ccc(Br)cc3)n2)cc1`, the outcome was “inactive”.
For `Cc1ccc(C)n1-c1ccc(N(C)C)cc1`, the outcome was “inactive”.
In the case of `CC(c1cc2ccccc2s1)N(O)C(N)=O` (centres undefined), the outcome was “inactive”.
In the case of `COc1cc2c(cc1NC(=S)NC(=O)c1c(OC)cccc1OC)oc1ccccc12`, the outcome was “inactive”.
For `CCN(CC)c1nc(-c2ccc(C(=O)NN)cc2)nc(-c2ccc(C(=O)NN)cc2)n1`, the outcome was “inactive”.
In the case of `COc1cccc(OC)c1NC(=O)CN1CCN(C)CC1`, the outcome was “inactive”.
In the case of `O=C(c1cc(F)c(F)cc1Cl)N1CCN(c2ncccn2)CC1`, the outcome was “inactive”.
For `CCOC(=O)N1CCN(CCC(=O)c2ccc(Br)cc2)CC1`, the outcome was “inactive”.
In the case of `COc1cccc(C(=O)/C=C/Nc2ccc(S(=O)(=O)Nc3ccc(C(C)=O)cc3)cc2)c1`, the outcome was “inactive”.
For `Cc1c(C(=O)OCC(=O)Nc2ccc(S(N)(=O)=O)cc2)oc2c1ccc1ccccc12`, the outcome was “inactive”.
`O=C(CSc1ccc(Cl)cc1)Nc1ccc(NC(=O)c2ccco2)cc1` was tested, and the outcome was “inactive”.
`COc1ccc(/C=C(\C#N)C(=O)NCc2ccccc2)cc1` was tested, and the outcome was “inactive”.
`O=C(NC(=S)N1CCCc2ccccc21)c1ccc([N+](=O)[O-])cc1` was tested, and the outcome was “inactive”.
With `COc1ccc(C2Nc3ccc4ccccc4c3-c3c2c(=O)oc2ccccc32)cc1` (centres undefined) the outcome was “inactive”.
For `CCOc1cc(C(c2c(C)[nH][nH]c2=O)c2c(C)[nH][nH]c2=O)cc(Br)c1OC`, the outcome was “inactive”.
In the case of `O=C(CC(Sc1ccc(Br)cc1)C(=O)O)c1ccc(F)cc1` (centres undefined), the outcome was “inactive”.
In the case of `C=C1CCC[C@]2(C)C[C@H]3OC(=O)C(CNCCN(CC)CC)[C@H]3CC12` (some centres undefined), the outcome was “inactive”.
`COC(=O)c1cc(CNC(=O)CCCSc2ccccc2)ccc1OC` was tested, and the outcome was “inactive”.
For `COc1ccc(C)cc1N(C(=O)c1snc(C(N)=O)c1N)C(C(=O)NC1CCCC1)c1ccc(F)cc1` (centres undefined), the outcome was “inactive”.
`CSC[C@@H]1NC(=S)N(c2ccc(C)cc2)C1=O` was tested, and the outcome was “inactive”.
With `Cc1cc2ccccc2nc1SCC(=O)Nc1nc(-c2ccccc2)cs1` the outcome was “inactive”.
In the case of `Cc1ccc(-c2cc(C(=O)Nc3cc(C)ccc3O)no2)cc1`, the outcome was “inactive”.
With `COC(=O)c1ccccc1NC1=C/C(=N\S(=O)(=O)c2ccc(C(=O)O)cc2)c2ccccc2C1=O` the outcome was “inactive”.
In the case of `COc1cc(O)c(C(=O)c2ccccc2)cc1O`, the outcome was “inactive”.
In the case of `O=C(CCC1CCCCC1)NCCN1C2=NC[C@H](Cc3ccc(O)cc3)N2C[C@H]1Cc1ccc(O)cc1`, the outcome was “inactive”.
`O=C(N/N=C/c1cn(-c2ccccc2)nc1-c1cc2ccccc2o1)c1ccccc1Br` was tested, and the outcome was “inactive”.
For `NS(=O)(=O)c1ccc(NC(=O)c2ccc(S(=O)(=O)N3CCc4ccccc43)cc2)cc1`, the outcome was “inactive”.
`CN(C)CCc1c[nH]c2ccc(CC3COC(=O)N3)cc12` (centres undefined) was tested, and the outcome was “inactive”.
For `O=C(NC(=S)Nc1ccccc1)c1cc(-c2ccccc2)nc2ccccc12`, the outcome was “inactive”.
In the case of `COc1ccc2[nH]c(=O)c(CN(Cc3cccs3)C(=S)Nc3cccc(C)c3)cc2c1`, the outcome was “inactive”.
In the case of `CCCc1nc2c(=O)[nH]c3ccccc3c2o1`, the outcome was “inactive”.
For `OC(c1ccccn1)(c1ccccn1)c1ccccn1`, the outcome was “inactive”.
`C[C@@H]1CN(C(=O)c2nc3ccc(Cl)cn3c2CNCC[C@@H]2C[C@@H]3C=C[C@H]2C3)C[C@H](C)O1` was tested, and the outcome was “inactive”.
In the case of `COc1ccc(CC(=O)Nc2ccc(-c3nnc(-c4ccccc4)o3)cc2)cc1`, the outcome was “inactive”.

From PubChem BioAssay AID2783 (National Center for Advancing Translational Sciences (NCATS), 2010)
